The values below come from PubChem BioAssay (NCI).

Each structure is given as a SMILES string. Where “and” joins values, the source holds several entries; their conditions need not be identical. Equal values may be shown once. This is part of a sample that, as a whole, favours compounds with a hit. Of some 83,000 tested, about 20% had one in any assay.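 Single-concentration screen, 48 h exposure, 96-well plates. Endpoint: percent growth. Below 10 = active.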 A number with no mark means an inactive call. Calls of active or inactive are those of the source.

What all share (experiment): NCI-60 one-dose screen, 48 h (100 = growth as untreated, 0 = no growth, -100 = all killed)
What all share (settings): 10 µM unless noted

In assay [1] the test system is HCT-15 colon.
Assay [2] has as its system HT29 colon.
Assay [3] relates to SNB-75 CNS.
Assay [4] deals with SNB-19 CNS.
Assay [5] relates to U251 CNS.
Assay [6] concerns PC-3 prostate.
The test system of assay [7] is SK-MEL-5 melanoma.
For assay [8], the system named is UACC-62 melanoma.
In assay [9] the test system is LOX IMVI melanoma.
Assay [10] has as its system SK-MEL-28 melanoma.
Assay [11] relates to SK-MEL-2 melanoma.
Assay [12] deals with EKVX NSCLC.
Assay [13] has as its system SN12C renal.
Assay [14] concerns UO-31 renal.
The test system of assay [15] is TK-10 renal.
In assay [16] the test system is ACHN renal.
Assay [17] concerns CAKI-1 renal.
Assay [18] deals with A498 renal.
Assay [19] has as its system MOLT-4 leukemia.
Assay [20] has as its system CCRF-CEM leukemia.

Regarding `c1ccc(-c2cc(-c3cc(-c4ccccc4)on3)no2)cc1`, the growth in assay [1] was 17.5%; in assay [2] it was 21.2%; in [3], 123%; in assay [4] it was 101%; in [5] it was 73.8%; in [6], 128%. Moreover, the growth was 101% in assay [7]; 89.7% in [8]; 69.2% in assay [9]; 102% in assay [10]; 20.5% in [11]; 121% in [12]. Also, the growth in assay [13] is 92.9%; in assay [14], 92.1%; in [15], 104%; in [16], -3.89% (active); in [17], 35.5%; in assay [18], 97.6%. Besides, in assay [19], the growth is 63.7%.

`Nc1ncc(-c2ccc3ncnc(N4CCc5ccc(Cl)cc54)c3c2)cc1C(F)(F)F`: the growth in [1] is 14.9%; in [2] it was 9.27% (active); in assay [3] it was -23.4% (active); in [4] it was 32.7%; in [5], 28.4%; in [6], 15.4%. In addition, the growth in assay [7] was 22.6%; in assay [8] it was 10.5%; in [9], 11.7%; in assay [10], 28.7%; in [11] it was 14.1%; in [12], 6.87% (active). For the same molecule, the growth is 20.6% in assay [13]; -12% (active) in [14]; -3.58% (active) in [15]; 11% in assay [16]; -9.77% (active) in [17]; -62.5% (active) in [18]. Also, the growth in [20] is 21.6%; in assay [19], 7.2% (active).

Consider `Cn1c(=O)c2c(nc(Nc3cc(=O)[nH]c(=O)[nH]3)n2Cc2ccccc2)n(C)c1=O`, for which the growth in assay [1] was 98.3%; in [2] it was -4.46% (active); in [3], -21% (active); in assay [4], 96.9%; in assay [5] it was 12.2%; in assay [6] it was 92.2%. Besides, the growth in [7] is 98.1%; in assay [8], 88.3%; in assay [9], 92.3%; in assay [10] it was 101%; in [11], -2.98% (active); in assay [12], 90%. The growth in assay [13] is 95.2%; in [14], 79.5%; in [15], 14.3%; in assay [16], 100%; in assay [17], 37.9%; in [18], -13.8% (active). In assay [19], the growth was 92.7%.

With `Cc1ccc(/C=C(\C#N)c2cc3ccccc3[nH]2)cc1`, the growth in [1] is 27.1%; in [2] it was 13%; in assay [3] it was 54.1%; in assay [4], 55.4%; in assay [5] it was 38%; in [6], 71.1%. The growth was 52% in assay [7]; 22.7% in assay [8]; 43.4% in assay [9]; 72.1% in assay [10]; 48.8% in [11]; 74.7% in assay [12]. Also, the growth was 50.3% in [13]; 69.8% in assay [14]; 82.6% in assay [15]; 85.6% in assay [16]; 45.6% in [17]; 57.2% in assay [18]. For the same molecule, the growth in assay [19] is 30.6%.

On to `Cc1ccc(C(=O)Nc2nc3c(s2)CN(Cc2ccccc2)CC3)cn1`, for which the growth in assay [1] is 49.5%; in assay [2] it was 59.1%; in assay [3] it was 66.9%; in assay [4], 92.3%; in [5] it was 92.9%; in assay [6], 74.1%. Moreover, the growth was 79.3% in assay [7]; 74.5% in assay [8]; 87% in [9]; 94.3% in [10]; 93% in assay [11]; 90.4% in assay [12]. Besides, the growth in assay [13] is 89.7%; in [14] it was 80.5%; in [15], 89.4%; in [16], 100%; in assay [17], 65.2%; in assay [18], 89.9%. Besides, the growth in assay [19] is 95.6%.

Consider `COc1cccc(C2C(C#N)=C(N)Oc3cc(OCCCCCC[P+](c4ccccc4)(c4ccccc4)c4ccccc4)ccc32)c1` (centres undefined), for which the growth in assay [1] is 62%; in [2] it was -17.6% (active); in [3], -71.3% (active); in assay [4] it was -65.8% (active); in assay [5], -79.4% (active); in [6] it was -13.1% (active). Further, the growth in assay [7] is -97.5% (active); in assay [8], -66.8% (active); in assay [9] it was -93.8% (active); in assay [10], -77.1% (active); in [11] it was -59.2% (active); in [12], -0.839% (active). In addition, the growth in [13] is -31.4% (active); in [14], 39.2%; in [15] it was -16.5% (active); in assay [16] it was 18%; in assay [17] it was -8.91% (active); in assay [18], -30% (active). Also, in assay [19], the growth is -15.8% (active).

Consider `CC(=O)Nc1c(I)c(NC(C)=O)c(I)c(C(=O)O)c1I`, for which the growth in [1] was 98.5% and 131%; in [2], 108% and 118%; in assay [3] it was 82% and 124%; in assay [4] it was 107%; in assay [5] it was 102% and 106%; in assay [6] it was 88.2% and 101%. In addition, the growth in assay [7] is 103% and 105%; in assay [8], 105% and 119%; in assay [9], 95.8% and 111%; in assay [10], 115% and 108%; in assay [11] it was 111% and 93.8%; in assay [12] it was 102% and 90.6%. The growth in assay [13] was 102% and 106%; in [14], 76.3% and 88.3%; in assay [15] it was 120% and 101%; in assay [16], 96.9% and 112%; in assay [17], 89.8% and 91.3%; in assay [18], 107% and 123%. In addition, the growth in assay [19] is 96.9% and 90.1%.
